{"source": "PubChem BioAssay (NCATS)", "note": "Inconclusive results are not listed. The source made the active and inactive calls. Calls come from the whole dose curve; as a rule, active = well fitted cell-killing curve with a large enough effect; inconclusive = small, poorly fitted or top-dose-only effect, or effect the other way; inactive = no such curve, though single readings can be large or run the other way. % is set by controls: 0 for no effect and ±100 for the full control effect; potency is the fitted concentration of half-maximal effect."}
{"test": "qHTS of pediatric cancer cell lines to identify multiple opportunities for drug repurposing: Confirmatory screen for NB-EBc1 cells (AID 1347115);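 note: cells exposed to compound for 48 h before the viability read; nearly all actives have a fitted effect of over 45% in size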", "conditions": "NB-EBc1 neuroblastoma cells, viability (cytotoxicity); series mostly up to 45.9 µM; activity change, negative = cytotoxic: at the top concentration", "from_the_text": "Drug repurposing or repositioning has been offered as a strategy for drug development in oncology programs. This approach has special potential for childhood cancers and other rare or orphan diseases, where the expected return on new drug development has been a disincentive to pharmaceuticals.\nIn this project we exploit the poly-pharmacology of drugs to discover new indications via phenotypic screening of a panel of 19 well-characterized cell lines derived from solid tumors seen in children and adolescents. The goal is to identify approved drugs with previously unrecognized anticancer properties that has the potential to reveal new mechanisms and biological processes involved in carcinogenesis or drug resistance. We employed a titration-based paradigm (quantitative high-throughput screening or qHTS), where all compounds were tested at multiple concentrations for their effect on cell viability. Concentration-response curves (CRCs) were derived directly from the primary screen, and both potency and efficacy values were used to identify compounds with robust bioactivity profiles. We screened the NIH Chemical Genomics Center (NCGC) Pharmaceutical Collection (NPC) and Mechanism Interrogation Plate (MIPE) small molecule collections of approved and investigational compounds against these cell lines; and measured metabolically active cells after 48 hours of compound treatment as a proxy for cell viability.\nAssay Submitter: Nathalia J. Martinez, National Center for Advancing Translational Sciences, National Institutes of Health, Rockville, MD, USA; email: natalia.martinez@nih.gov\n[1] Shen, M et al. Quantitative high-throughput phenotypic screening of pediatric cancer cell lines identifies multiple opportunities for drug repurposing. Oncotarget 2017 Dec 19;9(4):4758-4772. PMID 29435139.\nThe cells were obtained from University of North Carolina (UNC), Pediatric Preclinical Testing Program (PPT), and Coriell Institute (CI).\nqHTS cell viability assay:\nCells were assayed in growth media at a density of 500-1,000 cells/well. Five microliters of cells were dispensed into 1,536-well, white, solid-bottom, TC-treated plates (Greiner Bio One) using a multidrop dispenser and incubated at 37 degrees C, 5% CO2, under a humidified atmosphere for 5 hours. Twenty-three nanoliters of compounds and controls (neutral control DMSO or positive control bortezomib at final concentration of 2.3 µM) were subsequently transferred by Kalypsys pintool. For primary screens, the MIPE collection was tested at 11-point dilutions (final concentrations range from 0.78 nM to 46 µM) and the NPC collection at 8-point dilutions (final concentrations range from 0.59 nM to 46 µM). Compounds tested in follow-up screens were assayed at 11-point dilutions. Cells were incubated for 48 hours, followed by addition of 3 µL of CellTiter-Glo (Promega). After a 15 min incubation at room temperature, samples were analyzed for luminescence intensity using a ViewLux High-throughput CCD imager equipped with clear filters."}
{"smiles": "CC(C)NCC(O)c1ccc(O)c(O)c1", "note": "(configuration not stated)", "activity change, negative = cytotoxic": "-12.3% (inactive)"}
{"smiles": "CN(C)CCCN1c2ccccc2CCc2ccc(Cl)cc21", "activity change, negative = cytotoxic": "-19.5% (inactive)"}
{"smiles": "CC(CCc1ccc(O)cc1)NCCc1ccc(O)c(O)c1", "note": "(configuration not stated)", "Potency": "5850 nM (active)"}
{"smiles": "CCCCc1oc2ccccc2c1C(=O)c1cc(I)c(OCCN(CC)CC)c(I)c1", "Potency": "56200 nM (active)"}
{"smiles": "CCC1(c2ccccc2)C(=O)NCNC1=O", "activity change, negative = cytotoxic": "-0.989% (inactive)"}
{"smiles": "O=C1c2c(O)ccc(O)c2C(=O)c2c(NCCNCCO)ccc(NCCNCCO)c21", "Potency": "414 nM (active)"}
{"smiles": "Clc1ccc2nsnc2c1NC1=NCCN1", "activity change, negative = cytotoxic": "-3.43% (inactive)"}
{"smiles": "NC(=O)NO", "activity change, negative = cytotoxic": "-4.61% (inactive)"}
{"smiles": "CC(C)C(=O)Nc1ccc([N+](=O)[O-])c(C(F)(F)F)c1", "activity change, negative = cytotoxic": "0.76% (inactive)"}
{"smiles": "CN1CCN(CCCN2c3ccccc3Sc3ccc(Cl)cc32)CC1", "activity change, negative = cytotoxic": "-19.3% (inactive)"}
{"smiles": "CC(C)Cc1ccc(C(C)C(=O)O)cc1", "note": "(configuration not stated)", "activity change, negative = cytotoxic": "-13% (inactive)"}
{"smiles": "CS(=O)(=O)CCNCc1ccc(-c2ccc3ncnc(Nc4ccc(OCc5cccc(F)c5)c(Cl)c4)c3c2)o1", "activity change, negative = cytotoxic": "-63.1% (inactive)"}
{"smiles": "Clc1ccc(C(c2ccccc2Cl)C(Cl)Cl)cc1", "note": "(configuration not stated)", "activity change, negative = cytotoxic": "-16.9% (inactive)"}
{"smiles": "O=C(c1ccc(OCCN2CCCCC2)cc1)c1c(-c2ccc(O)cc2)sc2cc(O)ccc12", "activity change, negative = cytotoxic": "-3.27% (inactive)"}
{"smiles": "CC#C[C@]1(O)CC[C@H]2[C@@H]3CCC4=CC(=O)CCC4=C3[C@@H](c3ccc(N(C)C)cc3)C[C@@]21C", "activity change, negative = cytotoxic": "-12.8% (inactive)"}
{"smiles": "O=C(Nc1ccc([N+](=O)[O-])cc1Cl)c1cc(Cl)ccc1O", "Potency": "1440 nM (active)"}
{"smiles": "CC[C@@]1(O)C(=O)OCc2c1cc1n(c2=O)Cc2cc3c(CN(C)C)c(O)ccc3nc2-1", "Potency": "92.8 nM (active)"}
